# High-throughput results (PubChem)
# A selection: hits, their analogues and other compounds. The true share with any hit is near 5.9%.
# GALK inh = blocks human galactokinase activity; Purified GALK, Kinase-Glo residual ATP luminescence; Potency, µM (highest dose often 57.5 µM), for inactives: at the top dose activity change, negative = inhibition, hits mostly inhibitors; 270,000 tested, 0.007% active; AID 1868; note: potency is the fitted concentration of half-maximal effect
#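 5 nM enzyme, 35 uM ATP, 100 uM galactose, 20 mM HEPES pH8.0, 5 mM MgCl2; 1 h RT; residual ATP by Kinase-Glo Plus luminescence, qHTS format.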
# TrxR1 substrate = rat thioredoxin reductase 1 substrate activity; 390,000 tested, 0.01% active; Potency, µM (titrated, usually from 114 µM), inactives show top-dose activity change, negative = substrate turnover; purified TrxR1 substrate turnover, NADPH consumption readout; note: potency is the fitted concentration of half-maximal effect; nearly all actives have a fitted effect of over 50% in size
#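 Rat TrxR1, dispensed at 90 nM, was prereduced with 400 uM NADPH (final) for 5 min at ~22 deg C, then incubated with compound 15 min before 400 uM selenite. A first-read NADPH fluorescence drop versus no-compound background flagged substrates.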
# Coupling enz = counter-screen for Giardia aldolase inhibitors: coupling enzyme system | coupling enzyme system counterscreen, AmpLite Red fluorescence | activity change, negative = inhibition, % at 58.2 µM, hits read low | 290,000 tested, 0.67% active; in the data active = activity change below about -30%
#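 First, compound is pin-transferred into glyceraldehyde-3-phosphate coupling-enzyme reagent at 57.5 uM final and held 10 min at RT. Next, substrate, coupling system and AmpLite Red are added. After 20 min RT, fluorescence (525/598 nm) is read.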
# TrxR1 inh = rat TrxR1 inhibition; recombinant rTrxR1, NADPH fluorescence consumption, selenite substrate; Potency, µM (highest dose often 114 µM), inactives show at the highest dose activity change, negative = inhibition, usual class: inhibitors; 390,000 tested, 1% active; AID 588453; note: potency is the fitted concentration of half-maximal effect; nearly all actives have a fitted effect of over 65% in size
#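 Rat TrxR1 (90 nM in the dispensed reagent) was pre-reduced with 400 uM NADPH for 5 min at room temperature, then incubated with compound for 15 min. After 400 uM selenite was added, NADPH fluorescence (Ex 340/Em 450 nm) was followed for 8 min.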
# VP16 counter = Gal4-VP16 reporter inhibition counter-screen. Drosophila S2 Gal4-VP16 UAS-luciferase, luminescence, 20 h. Potency, µM (top dose mostly 53.6 µM), without a hit: at the highest dose activity, negative = inhibition, most hits filed as inhibitors. 310,000 tested, 3.5% active. AID 2546;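 note: Gal4-VP16 expression switched on by copper sulfate through the metallothionein promoter; potency is the fitted concentration of half-maximal effect; nearly all actives have a fitted effect of over 50% in size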
# RORg inh = ROR gamma (mouse) transcription inhibition; Potency, µM (series often up to 53.6 µM), without a hit: at the highest dose activity change, negative = inhibition, most hits filed as inhibitors; P51450; Drosophila S2 Gal4-RORgamma UAS-luciferase reporter, 20 h; 310,000 tested, 5.4% active; note: potency is the fitted concentration of half-maximal effect; nearly all actives have a fitted effect of over 60% in size
# Target sequence (P51450 whole entry, looked up, the tested form may be a part): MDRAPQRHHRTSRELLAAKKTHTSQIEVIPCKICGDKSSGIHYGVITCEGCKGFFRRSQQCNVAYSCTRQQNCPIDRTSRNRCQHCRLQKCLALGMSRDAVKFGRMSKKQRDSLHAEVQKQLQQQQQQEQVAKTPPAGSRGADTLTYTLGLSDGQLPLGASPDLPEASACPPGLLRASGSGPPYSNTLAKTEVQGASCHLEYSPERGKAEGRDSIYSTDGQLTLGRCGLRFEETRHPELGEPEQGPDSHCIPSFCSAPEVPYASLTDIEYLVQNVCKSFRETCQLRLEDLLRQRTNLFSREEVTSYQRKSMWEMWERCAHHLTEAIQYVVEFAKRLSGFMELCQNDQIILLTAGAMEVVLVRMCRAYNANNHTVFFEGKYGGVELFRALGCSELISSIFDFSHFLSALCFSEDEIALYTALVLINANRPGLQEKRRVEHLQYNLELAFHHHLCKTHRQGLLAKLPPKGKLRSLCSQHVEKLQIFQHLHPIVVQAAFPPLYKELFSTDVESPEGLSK
#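 A Gal4/UAS one-hybrid system in insect cells: metallothionein-promoter Gal4–ROR gamma fusion plus Photinus luciferase reporter. Copper sulfate 700 uM final, 20 hr ambient incubation, luminescent detection after 10 min with reagent.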
# An asterisk follows results filed as active; u = inconclusive; x = no result given; [ ] = remark or other dose. Unless noted, calls come from the whole dose curve; as a rule, active = well fitted curve in the direction sought with a large enough effect; inconclusive = small, poorly fitted or top-dose-only effect, or another doubt; inactive = no such curve, though single readings can be large; an effect the other way counts as inactive or inconclusive. % is set by controls: 0 for no effect and ±100 for the full control effect.
SMILES,GALK inh,TrxR1 substrate,Coupling enz,TrxR1 inh,VP16 counter,RORg inh
CC(C)NC(=O)c1ccccc1NC(=O)/C=C/c1cccc([N+](=O)[O-])c1,1%,-2%,2,3%,7.9µM*,u
CCn1ccnc1CN(C)Cc1cn(-c2ccccc2)nc1-c1ccc(OC)cc1F,0%,-2%,0,-6%,u,3.5µM*
Cc1ccc(NC(=O)C(C)c2cccc(C(=O)c3ccccc3)c2)cc1O (configuration not stated),0%,-8%[57.1 µM],2,10%[57.1 µM],u,-39%
Fc1ccc(C(OCCCc2cnc[nH]2)c2ccc(F)cc2)cc1,x,-1%[57.1 µM],x,4%[57.1 µM],x,x
O=C(CSc1nnc(-c2ccc(F)cc2)c2ccccc12)Nc1ccccc1,-1%,-2%,1,-1%,2%,u
CCCc1ccc(-c2cc(C(=O)NN3CCOCC3)c3ccccc3n2)cc1,1%,11%,x,14%,-17%,-11%
CCNC(=S)NNC(=O)c1cc(-c2ccccc2C)nc2ccccc12,x,1%,0,u,-25%,0.56µM*
CC(C)NC(=O)CSc1nc2ccccc2nc1N1CCCCC1,x,-5%,x,-9%,x,x
COc1cccc(/C=N/NC(=O)CSCC(=O)Nc2ccccc2)c1O,-2%,2%,0,7%,1.6µM*,0.5µM*
CCOc1ccc(C(=O)N/N=C(/C)C2C(=O)c3ccccc3C2=O)cc1,-1%,-12%,0,-12%,2.8µM*,1.1µM*
COc1ccc(C(=O)Nc2cc(C(C)C)c(O)c(S(=O)(=O)c3ccc(Cl)cc3)c2C)cc1,x,-1%,x,17%,x,x
CCN(CC)CCN(C(=O)CCS(=O)(=O)c1ccccc1)c1nc2cc(OC)c(OC)cc2s1,-1%,-3%,1,11µM*,3%,u
CC1=C(\C=C/C(C)=C/C=C\C(C)=C\C(=O)O)C(C)(C)CCC1,x,x,3,x,-7%,u
O=C(CCCl)Nc1cccc2cccnc12,x,9%,x,13µM*,x,x
CN1C(=O)/C(=C\C(=O)c2cccs2)c2ccccc21,0%,0%[57.1 µM],0,-23%[57.1 µM],13µM*,5.6µM*
Cc1ccccc1NC(=O)/C(C#N)=C/c1ccc(-c2ccc(Cl)c(C(=O)O)c2)o1,-9%,-14%,2,-12%,18µM*,-33%
Cc1ccc(S(=O)(=O)/C=C\C#N)cc1,x,x,4,x,0.56µM*,0.63µM*
NC(=O)N/N=C/c1cc(Br)ccc1OC(=O)c1ccccc1,1%,6%,0,22%,1%,-2%
O=C(CSc1oc(-c2ccco2)nc1S(=O)(=O)c1ccc(Br)cc1)c1ccccc1,x,0%,x,-23%,x,x
O=C(O)/C=C/C(=O)NNC(=O)c1ccccc1Br,3%,2%,2,-4%,-16%,11µM*
Cc1ccc(C(=O)NNC(=O)CNc2cccc(Cl)c2)cc1,0%,4%,-5,25%,5%,7%
O=[N+]([O-])/C(C(Cl)=C(Cl)Cl)=C(/NC1CC1)Sc1ccccc1,0%,2%[57.1 µM],-6,u,19%,7%
COc1cccc(/C=N/NC(=S)NCCc2ccccc2)c1,3%,-9%,2,-3%,u,16µM*
CC1(C)OC(=O)C2(Cc3ccc(Br)cc3N3CCCCC32)C(=O)O1 (configuration not stated),x,-4%,x,u,x,x
c1csc(-c2nc3ccccn3c2NC2CCCCC2)c1,-1%,26%[57.1 µM],2,19%,-16%,10µM*
SMILES,GALK inh,TrxR1 substrate,Coupling enz,TrxR1 inh,VP16 counter,RORg inh
COc1ccc(C(=O)Nc2ccc(Cl)cn2)cc1Cl,-2%,3%,-11,20%,-6%,4%
Cc1ccc(-c2nc(C)c(CCNC(=O)c3ccco3)s2)cc1,x,11%[57.1 µM],x,18%[57.1 µM],x,x
NNC(=S)Nc1c(F)cc(F)cc1Br,5%,6%[57.1 µM],-2,11%[57.1 µM],u,4µM*
Cc1ccc(NC(=O)Nc2nnc(N3CCCCC3)s2)c(C)c1,x,-9%,x,-1%,x,x
COc1ccccc1Nc1nc(N)nc(CSC(=S)N2CCC(C)CC2)n1,1%,5%[57.1 µM],-9,8%[57.1 µM],5µM*,0.13µM*
Cc1ccn2c(c1)nc(=S)n2C(=O)c1ccccc1,x,2%[11.4 µM],-2,8%[11.4 µM],2.5µM*,4µM*
CCOC(=O)C(C)/C(C)=N/NC(=O)c1cc2ccccc2cc1O (configuration not stated),2%,1%,-1,5%,13µM*,11µM*
Cc1ccc2oc(-c3ccc(NC(=O)c4ccncc4)cc3O)nc2c1,13%,15%,0,25%[57.1 µM],4%,7.1µM*
S=C(Nc1ccc(Cl)c(Cl)c1)N1CCN(c2ccccn2)CC1,-6%,-6%[57.1 µM],1,12%[2.29 µM],-9%,-28%[1.91 µM]
CCOC(=O)/C(C#N)=C1/C(=O)N(Cc2ccccc2)c2ccccc21,0%,-7%[57.1 µM],-38*,-8%[57.1 µM],7%[10 µM],13%
CN(C)CC1CCC/C(=C\c2ccc(OC(=O)c3ccc(Cl)cc3)cc2)C1=O (configuration not stated),x,9%[11.4 µM],x,-12%[11.4 µM],x,x
CC(C)(C)NC(=O)C(c1ccc(F)cc1)N(Cc1cccs1)C(=O)c1ccc(CN2CCOCC2)o1 (configuration not stated),9%,8%,1,-9%[57.1 µM],4%,29%
Clc1ccc(CCNc2ncnc3nc[nH]c23)cc1,0%,2%,-8,15%,11µM*,-22%
